# Shown is part of a subset that was picked to be rich in the strongest signals.
# B1: Dectin2 (Homo sapiens), Q6EIG7 (protein)
# chain: MMQEQQPQSTEKRGWLSLRLWSVAGISIALLSACFIVSCVVTYHFTYGETGKRLSELHSYHSSLTCFSEGTKVPAWGCCPASWKSFGSSCYFISSEEKVWSKSEQNCVEMGAHLVVFNTEAEQNFIVQQLNESFSYFLGLSDPQGNNNWQWIDKTPYEKNVRFWHLGEPNHSAEQCASIVFWKPTGWGWNDVICETRRNSICEMNKIYL
# What was measured:
# Experiment in all cases: glycan array binding signal (z-score within array); higher = stronger binding
# Conditions in all cases: glycan notation: IUPAC condensed, linker removed
# [1] = target: Fuc(a1-2)Gal(b1-3)GlcNAc(b1-3)[Gal(b1-4)GlcNAc(b1-6)]Gal(b1-4)Glc
# How it was run: (§1)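 Columns mapping to the same glycan were averaged after glycan names were converted to IUPAC-condensed notation. The data come from 3228 arrays in the Consortium for Functional Glycomics database, limited to those with an available protein sequence. Binding is reported as a within-array Z-score averaged across arrays of one protein sequence and across linkers.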
# [2] = target: Fuc(a1-2)Gal(b1-3)GlcNAc(b1-3)[Neu5Ac(a2-6)Gal(b1-4)GlcNAc(b1-6)]Gal(b1-4)Glc
# How it was run: as §1
# Fuc(a1-2)Gal(b1-4)Glc = target: Fuc(a1-2)Gal(b1-4)Glc
# How it was run: as §1
# [3] = target: Fuc(a1-2)Gal(b1-4)GlcNAc6S
# How it was run: as §1
# [4] = target: Fuc(a1-2)[Gal(a1-3)]Gal(b1-4)GlcNAc(b1-3)[Fuc(a1-2)[Gal(a1-3)]Gal(b1-4)GlcNAc(b1-6)]GalNAc
# How it was run: as §1
# [5] = target: Fuc(a1-2)[Gal(a1-3)]Gal(b1-4)[Fuc(a1-3)]GlcNAc
# How it was run: as §1
# [6] = target: Fuc(a1-2)[GalNAc(a1-4)]Gal(b1-4)GlcNAc
# How it was run: as §1
# Fuc(a1-4)GlcNAc = target: Fuc(a1-4)GlcNAc
# How it was run: as §1
# Gal(b1-3)Gal = target: Gal(b1-3)Gal
# How it was run: as §1
# [7] = target: Gal(b1-3)GlcNAc(b1-3)Gal(b1-4)GlcNAc(b1-2)Man(a1-3)[Gal(b1-3)GlcNAc(b1-3)Gal(b1-4)GlcNAc(b1-2)Man(a1-6)]Man(b1-4)GlcNAc(b1-4)GlcNAc
# How it was run: as §1
# [8] = target: Gal(b1-3)GlcNAc(b1-3)Gal(b1-4)GlcNAc(b1-2)[Gal(b1-3)GlcNAc(b1-3)Gal(b1-4)GlcNAc(b1-6)]Man(a1-6)[Gal(b1-3)GlcNAc(b1-3)Gal(b1-4)GlcNAc(b1-2)Man(a1-3)]Man(b1-4)GlcNAc(b1-4)[Fuc(a1-6)]GlcNAc
# How it was run: as §1
# [9] = target: Gal(b1-3)[Fuc(a1-4)]GlcNAc
# How it was run: as §1
# Gal(b1-4)Glc6S = target: Gal(b1-4)Glc6S
# How it was run: as §1
# [10] = target: Gal(b1-4)GlcNAc(b1-2)[Gal(b1-4)GlcNAc(b1-4)]Man(a1-3)[Gal(b1-4)GlcNAc(b1-2)Man(a1-6)]Man(b1-4)GlcNAc(b1-4)GlcNAc
# How it was run: as §1
# [11] = target: Gal(b1-4)GlcNAc(b1-2)[Gal(b1-4)GlcNAc(b1-4)]Man(a1-3)[GlcNAc(b1-4)][Gal(b1-4)GlcNAc(b1-2)[Gal(b1-4)GlcNAc(b1-6)]Man(a1-6)]Man(b1-4)GlcNAc(b1-4)GlcNAc
# How it was run: as §1
# [12] = target: Gal(b1-4)GlcNAc(b1-3)Gal(b1-4)GlcNAc(b1-3)Gal(b1-4)GlcNAc(b1-2)Man(a1-3)[Gal(b1-4)GlcNAc(b1-3)Gal(b1-4)GlcNAc(b1-3)Gal(b1-4)GlcNAc(b1-2)Man(a1-6)]Man(b1-4)GlcNAc(b1-4)[Fuc(a1-6)]GlcNAc
# How it was run: as §1
# [13] = target: Gal(b1-4)GlcNAc(b1-3)GalNAc
# How it was run: as §1
# [14] = target: Gal(b1-4)GlcNAc(b1-3)[Fuc(a1-3)GlcNAc(b1-6)]Gal(b1-4)Glc
# How it was run: as §1
# [15] = target: GlcNAc(b1-3)Gal(b1-4)GlcNAc(b1-3)[GlcNAc(b1-3)Gal(b1-4)GlcNAc(b1-3)]GalNAc
# How it was run: as §1
# [16] = target: GlcNAc(b1-3)Gal(b1-4)GlcNAc(b1-6)[Gal(b1-3)]GalNAc
# How it was run: as §1
# [17] = target: GlcNAc(b1-3)[GlcNAc(b1-4)][GlcNAc(b1-6)]GlcNAc
# How it was run: as §1
# [18] = target: GlcNAc(b1-4)[GlcNAc(b1-6)]GalNAc
# How it was run: as §1
# [19] = target: Kdn(a2-3)Gal(b1-4)[Fuc(a1-3)]GlcNAc
# How it was run: as §1
# [20] = target: Man(a1-2)Man(a1-2)Man(a1-3)Man
# How it was run: as §1
# [21] = target: Man(a1-2)Man(a1-2)Man(a1-6)[Man(a1-3)]Man
# How it was run: as §1
# Man(a1-2)Man(a1-3)Man = target: Man(a1-2)Man(a1-3)Man
# How it was run: as §1
# [22] = target: Man(a1-2)Man(a1-3)[Man(a1-2)Man(a1-6)]Man
# How it was run: as §1
# [23] = target: Man(a1-2)Man(a1-3)[Man(a1-2)Man(a1-6)]Man(a1-6)[Man(a1-2)Man(a1-2)Man(a1-3)]Man
# How it was run: as §1
# [24] = target: Man(a1-2)Man(a1-6)[Man(a1-3)]Man(a1-6)[Man(a1-2)Man(a1-2)Man(a1-3)]Man
# How it was run: as §1
# [25] = target: Man(a1-2)Man(a1-6)[Man(a1-3)]Man(a1-6)[Man(a1-2)Man(a1-2)Man(a1-3)]Man(b1-4)GlcNAc(b1-4)GlcNAc
# How it was run: as §1
# [26] = target: Man(a1-3)[Man(a1-6)]Man(a1-6)[Man(a1-2)Man(a1-3)]Man(b1-4)GlcNAc(b1-4)GlcNAc
# How it was run: as §1
# [27] = target: Neu5Ac(a2-3)Gal(b1-3)GalNAc
# How it was run: as §1
# [28] = target: Neu5Ac(a2-3)Gal(b1-3)[Fuc(a1-4)]GlcNAc
# How it was run: as §1
# [29] = target: Neu5Ac(a2-3)Gal(b1-3)[GlcNAc(b1-6)]GalNAc
# How it was run: as §1
# [30] = target: Neu5Ac(a2-3)Gal(b1-3)]Neu5Ac(a2-3)Gal(b1-4)]GlcNAc
# How it was run: as §1
# [31] = target: Neu5Ac(a2-3)Gal(b1-4)GlcNAc(b1-2)Man(a1-3)[GlcNAc(b1-4)][Neu5Ac(a2-3)Gal(b1-4)GlcNAc(b1-2)Man(a1-6)]Man(b1-4)GlcNAc(b1-4)GlcNAc
# How it was run: as §1
# [32] = target: Neu5Ac(a2-3)Gal6S(b1-4)[Fuc(a1-3)]GlcNAc
# How it was run: as §1
# Neu5Ac(a2-6)GalNAc = target: Neu5Ac(a2-6)GalNAc
# How it was run: as §1
# [33] = target: Neu5Ac(a2-6)GalNAc(b1-4)GlcNAc
# How it was run: as §1
# [34] = target: Neu5Ac(a2-8)Neu5Ac(a2-3)[GalNAc(b1-4)]Gal(b1-4)Glc
# How it was run: as §1
# [35] = target: Neu5Ac(a2-8)Neu5Gc(a2-3)Gal(b1-4)GlcNAc
# How it was run: as §1
# [36] = target: Neu5Gc(a2-8)Neu5Gc(a2-3)Gal(b1-4)GlcNAc(b1-3)Gal(b1-4)GlcNAc
# How it was run: as §1
binder,measurement,setting,value
B1,glycan array binding signal (z-score),[1],-0.199
same,glycan array binding signal (z-score),[2],-0.182
same,glycan array binding signal (z-score),Fuc(a1-2)Gal(b1-4)Glc,-0.165
same,glycan array binding signal (z-score),[3],0.311
same,glycan array binding signal (z-score),[4],-0.136
same,glycan array binding signal (z-score),[5],-0.1
same,glycan array binding signal (z-score),[6],-0.122
same,glycan array binding signal (z-score),Fuc(a1-4)GlcNAc,-0.102
same,glycan array binding signal (z-score),Gal(b1-3)Gal,-0.111
same,glycan array binding signal (z-score),[7],0.015
same,glycan array binding signal (z-score),[8],1.31
same,glycan array binding signal (z-score),[9],-0.15
same,glycan array binding signal (z-score),Gal(b1-4)Glc6S,-0.188
same,glycan array binding signal (z-score),[10],0.09
same,glycan array binding signal (z-score),[11],-0.17
same,glycan array binding signal (z-score),[12],-0.086
same,glycan array binding signal (z-score),[13],-0.186
same,glycan array binding signal (z-score),[14],-0.161
same,glycan array binding signal (z-score),[15],-0.182
same,glycan array binding signal (z-score),[16],-0.196
same,glycan array binding signal (z-score),[17],1.3
same,glycan array binding signal (z-score),[18],1.29
same,glycan array binding signal (z-score),[19],-0.14
same,glycan array binding signal (z-score),[20],10.3
same,glycan array binding signal (z-score),[21],13.5
same,glycan array binding signal (z-score),Man(a1-2)Man(a1-3)Man,4.35
same,glycan array binding signal (z-score),[22],7.43
same,glycan array binding signal (z-score),[23],13.9
same,glycan array binding signal (z-score),[24],3.05
same,glycan array binding signal (z-score),[25],1.38
same,glycan array binding signal (z-score),[26],1.16
same,glycan array binding signal (z-score),[27],0.09
same,glycan array binding signal (z-score),[28],-0.165
same,glycan array binding signal (z-score),[29],-0.193
same,glycan array binding signal (z-score),[30],-0.206
same,glycan array binding signal (z-score),[31],-0.193
same,glycan array binding signal (z-score),[32],-0.193
same,glycan array binding signal (z-score),Neu5Ac(a2-6)GalNAc,-0.176
same,glycan array binding signal (z-score),[33],-0.192
same,glycan array binding signal (z-score),[34],-0.177
same,glycan array binding signal (z-score),[35],-0.21
same,glycan array binding signal (z-score),[36],-0.206
